Measured values reported in PubChem BioAssay (EPA / NIEHS).
Activity calls are given as the source filed them. Rule for the calls: active = hit-call score of the fitted dose curve at least 0.9, where 1 is the maximum; inactive = score below 0.9.

Test: ATG_GLI_CIS: Attagene CIS-FACTORIAL HepG2 Assay for human Zinc Finger Protein GLI1 (AID 2282945)
Settings: HepG2, Attagene cis-factorial reporter mRNA, GLI element; actives raise or lower the signal
Method: ATG_CIS is a cell-based, multiplexed-readout assay that uses HepG2, a human liver cell line, with measurements taken at 24 hours after chemical dosing in a 24-well plate.ATG_GLI_CIS is one of 52 assay component(s) measured or calculated from the ATG_CIS assay. It is designed to make measurements of mRNA induction, a form of inducible reporter, as detected with fluorescence intensity signals by Reverse transcription polymerase chain reaction (RT-PCR) and Capillary electrophoresis technology.Data from the assay component ATG_GLI_CIS was analyzed into 1 assay endpoint. This assay endpoint, ATG_GLI_CIS, was analyzed with bidirectional fitting relative to DMSO as the negative control and baseline of activity. Using a type of inducible reporter, measures of mRNA for gain or loss-of-signal activity can be used to understand the reporter gene at the transcription factor-level as they relate to the gene GLI1. Furthermore, this assay endpoint can be referred to as a primary readout, because this assay has produced multiple assay endpoints where this one serves a reporter gene function. To generalize the intended target to other relatable targets, this assay endpoint is annotated to the dna binding intended target family, where the subfamily is zinc finger.
Human liver HepG2 cells are transiently transfected with multiple reporter transcription units (MRTUs) in 6-well plates using FuGene 6 reagent (Roche; 3 ml FuGene/1 mg DNA). The MRTU constructs are regulated by a cis-regulating element (promoter). […] A major difference between the CIS and TRANS system is that in CIS activities of endogenous TFs are measured, whereas the TRANS assay evaluates changes in activities of exogenous, chimeric NR-Gal4 proteins. […] At the end of 24 hour incubation, total RNA was isolated using TriZol reagent (Invitrogen). The isolated RNA is then reverse-transcribed using oligo(dT) primer and Mo-MLV reverse transcriptase (Invitrogen) with DNAse I (Ambion) treatment for 30 min. The one-tenth of the produced cDNA was amplified by PCR using Taq DNA polymerase (Invitrogen) and two reporter sequence-specific primers. The PCR products were fluorescently labeled by primer extension with 6-arboxyfluorescein (6-FAM) 5'-labeled reporter sequence-specific primer (2 min at 95 C, 20 s at 68 C and 10 min at 72 C) and these products were digested with 5U of HpaI (New England Biolabs) for 2h at 37 C. The fragments were purified using Qiaquick PCR columns (Qiagen), analyzed on an ABI 3130xL genetic analyzer (Applied Biosystems) with peak positions identified by using a set of X-rhodamine (ROX)-labeled MapMarker1000 molecular weight standards (BioVentures). The raw capillary electrophoresis data was processed using Attagraph software (Attagene).

SMILES | outcome | AC50
CCCCCCCCCCCCCC(=O)OC(C)C | inactive | –
C=C(C)C1CC=C(C)CC1 (stereo not given) | inactive | –
CC(=O)OC1CCCCC1 | inactive | –
CC(C)(CO)COC(=O)C(C)(C)CO | inactive | –
O=C1CCCCCCCCCCC1 | inactive | –
Cc1c[nH]c(=O)[nH]c1=O | inactive | –
CCCCC(CC)COS(=O)(=O)O (stereo not given) | inactive | –
CCCCCCOc1ccc(N)cc1 | inactive | –
CCCC=C(C=O)CC | inactive | –
CCC(C)C(=O)OCCc1ccccc1 (stereo not given) | inactive | –
CC(C)=NNC(N)=S | inactive | –
CCOC(=O)/C=C\C(=O)OCC | inactive | –
COC(=O)C=Cc1ccccc1 | inactive | –
Cn1cccc1 | inactive | –
CCCCCCCCCC[N+](C)(CCCCCCCCCC)CCC[Si](OC)(OC)OC | inactive | –
CCc1cccc(C)c1N(C(=O)CS(=O)(=O)O)C(C)COC (stereo not given) | inactive | –
CCCSSCCC | inactive | –
CC(CC=O)CC(C)(C)C (stereo not given) | inactive | –
CC(=O)C(C)C | inactive | –
C=C[C@@]1(C)CC(=O)[C@]2(O)[C@@]3(C)[C@@H](O)CCC(C)(C)[C@@H]3[C@H](O)[C@H](OC(C)=O)[C@@]2(C)O1 | inactive | –

SMILES | outcome | AC50
O=C(OCCc1ccccc1)c1ccccc1 | inactive | –
CCCCCCCCCCCCCc1ccccc1 | inactive | –
CCCCCC1=CCCC1=O | inactive | –
CC(C)CCCCCOC(=O)CS | inactive | –
C=CCCCCCCCCC=O | inactive | –
NNS(=O)(=O)c1ccc(Oc2ccc(S(=O)(=O)NN)cc2)cc1 | inactive | –
C=CC(=O)OCC(C)OCC(C)OCC(C)OC(=O)C=C (stereo not given) | inactive | –
O=C(C=Cc1ccccc1)OCCc1ccccc1 | inactive | –
O=C(O[C@@H]1Cc2c(O)cc(O)cc2O[C@@H]1c1cc(O)c(O)c(O)c1)c1cc(O)c(O)c(O)c1 | inactive | –
CC1(C)C(=O)N(CO)C(=O)N1CO | inactive | –
CC/C=C\CCOC(=O)c1ccccc1O | inactive | –
CCOC(=O)OC(=O)OCC | inactive | –
CCN1CCCC1=O | inactive | –
Oc1c(Cl)cc(Cl)c(Cl)c1Cl | inactive | –
CC1=CCC2CC1C2(C)C (stereo not given) | inactive | –
O=C(O)CCC(=O)O | inactive | –
C=CCNCC=C | inactive | –
CCCCCC[C@@H](O)C/C=C\CCCCCCCC(=O)OCC(O)CO (stereo not given in full) | – | 143 µM (active)
Nc1ccc(C(=O)O)cc1 | inactive | –
CCC(C)c1ccccc1 (stereo not given) | inactive | –
